Laboratory results as given in PubChem BioAssay (NCI).
About 79,000 compounds went through this panel and 15% of them were active in at least one assay; those are over-represented in the sample as a whole. Unmarked numbers belong to inactive results. Calls of active or inactive are those of the source. No stated cut-off is given here; in the data, active means growth inhibition above about 70%; inactive means the rest.

Experiments:
[1] = NCI Yeast Anticancer Drug Screen. Data for the rad50 strain (AID 155);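 further: 0% = growth of vehicle-only cultures of the same strain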; conditions: S. cerevisiae rad50 strain growth inhibition, hits give high values
How it was run: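 Compounds were tested on a yeast strain with an engineered DNA damage repair alteration; the reported value is growth inhibition normalised to vehicle treatment.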

[2] = NCI Yeast Anticancer Drug Screen. Data for the mec2-1 strain (AID 157); conditions: S. cerevisiae mec2-1 strain, hits give high values
How it was run: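 Strain: mec2-1 (DNA repair/cell cycle alteration). Compound exposure, then growth measured; inhibition expressed relative to vehicle.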

[3] = NCI Yeast Anticancer Drug Screen. Data for the sgs1 mgt1 strain (AID 161);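 further: 0% = growth of cultures given vehicle only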; conditions: S. cerevisiae sgs1 mgt1 strain, hits give high values
How it was run: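 Test agents were incubated with a DNA-repair-mutant yeast strain. Growth was then read and compared against vehicle-treated controls.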

[4] = NCI Yeast Anticancer Drug Screen. Data for the cln2 rad14 strain (AID 165);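 further: 0% = growth equal to vehicle treated cultures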; conditions: S. cerevisiae cln2 rad14 strain, hits give high values
How it was run: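 Compounds are applied to the cln2 rad14 yeast strain, and growth is then compared with that of vehicle-treated cultures to give inhibition.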

[5] = NCI Yeast Anticancer Drug Screen. Data for the bub3 strain (AID 167); conditions: S. cerevisiae bub3 mutant strain, hits give high values
How it was run: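 Growth of a checkpoint-deficient yeast mutant is measured after compound exposure. Values represent inhibition relative to vehicle.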

[6] = NCI Yeast Anticancer Drug Screen. Data for the mlh1 rad18 strain (AID 175); conditions: S. cerevisiae mlh1 rad18 strain growth inhibition, hits give high values
How it was run: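 Read-out is yeast growth inhibition, calculated against vehicle-only controls. The compound was applied to a strain engineered with DNA damage repair alterations.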

[7] = at 5.0 µM (retest, dose inferred, filed as 0.5)
[8] = at 50.0 µM (retest, dose inferred, filed as 5.0)

| Compound | growth inhibition [1, 7] | growth inhibition [1, 8] | growth inhibition ([1]; at 50.0 µM) | growth inhibition [2, 7] | growth inhibition [2, 8] | growth inhibition ([2]; at 50.0 µM) | growth inhibition [3, 7] | growth inhibition [3, 8] | growth inhibition ([3]; at 50.0 µM) | growth inhibition [4, 7] [%] | growth inhibition [4, 8] | growth inhibition ([4]; at 50.0 µM) | growth inhibition [5, 7] | growth inhibition [5, 8] | growth inhibition ([5]; at 50.0 µM) | growth inhibition [6, 7] | growth inhibition [6, 8] | growth inhibition ([6]; at 50.0 µM) |
| --- | --- | --- | --- | --- | --- | --- | --- | --- | --- | --- | --- | --- | --- | --- | --- | --- | --- | --- |
| O=C1c2ccccc2C(=O)N1/N=C\c1ccccc1[N+](=O)[O-] | 1% | 75% (active) | 89% (active) | -2% | 41% | 4.9% | 3% | 96% (active) | -3.8% | -5 | 32% | -29.1% | -3% | 85% (active) | 3.75% | -3% | 93% (active) | 0.5% |
| COc1ccc(C2C3=C(CC(C)(C)CC3=O)Oc3cc4c(cc32)OCO4)c(OC)c1 (configuration not stated) | 9% | 48% | 52.4% | 16% | 27% | 65.5% | 11% | -17% | 64.2% | 5 | 20% | 20.2% | 2% | 52% | 45.8% | 5% | 14% | 73% (active) |
| CCOC(=O)c1nc(SC)sc1NC(=O)c1ccccc1Cl | 1% | 1% | 19.4% | -5% | -5% | -15.6% | 4% | 4% | 77.8% (active) | -13 | -13% | 27.8% | -14% | -14% | 30.4% | -5% | -5% | -8.2% |
| Cc1c2c(c(C)c3c1OC(C)(C)CC3)OC(C)(C)CC2 | -10% | -4% | 34.6% | -13% | -7% | 77.2% (active) | -14% | 8% | 62.2% | -6 | 0% | 46.5% | -5% | -5% | 11.2% | -13% | -7% | 98.2% (active) |
| O=C1OC(=O)c2cccc3cccc1c23 | 51% | 99% (active) | 98.8% (active) | 35% | 99% (active) | 99.1% (active) | 19% | 99% (active) | 98.5% (active) | 23 | 99% (active) | 98.5% (active) | 58% | 99% (active) | 99.5% (active) | 57% | 99% (active) | 98.4% (active) |
| CCOC(=O)C(Br)C(Br)c1cccc(Cl)c1 (configuration not stated) | 53% | 99% (active) | 99.5% (active) | 64% | 99% (active) | 99.7% (active) | 84% (active) | 99% (active) | 99.8% (active) | 31 | 99% (active) | 99.4% (active) | 57% | 99% (active) | 99.8% (active) | 84% (active) | 99% (active) | 99.5% (active) |
| OC(C1CCC=NN1C(O)(C(F)(F)F)C(F)(F)F)(C(F)(F)F)C(F)(F)F (configuration not stated) | 8% | 86% (active) | 89.7% (active) | -3% | 71% (active) | 83.1% (active) | -2% | 69% | 87.7% (active) | 12 | 58% | 78.8% (active) | -6% | 78% (active) | 92.5% (active) | 9% | 87% (active) | 94% (active) |
| COc1cc(C2C=C(c3ccccc3)Oc3cc4c(cc32)OCO4)cc(OC)c1OC (configuration not stated) | 8% | 21% | -30.1% | -11% | 16% | -39.9% | -13% | 25% | -7.8% | -10 | 27% | -5.3% | -33% | 38% | 11.9% | 1% | 23% | 3.4% |
| CCCCCCC(O)CCOC(C)=O (configuration not stated) | -3% | -3% | -19.4% | 4% | 0% | -13.2% | 1% | -3% | -2.15% | 2 | -11% | -14.8% | 4% | 1% | 33.1% | -3% | 4% | -1.6% |
| COc1ccc2c(c1)CN1C(CCC3c4ccccc4NC31)C2 (configuration not stated) | -17% | 16% | 88.5% (active) | -5% | 11% | 72.3% (active) | -5% | 30% | 86.7% (active) | 26 | 11% | 51.3% | -35% | 13% | 61.6% | -12% | 27% | 90.5% (active) |
| COc1ccc(/C=C/Cc2cc3c(cc2O)OCO3)cc1 | -15% | 13% | -4.05% | -2% | -10% | -9.7% | 12% | 5% | 13.1% | 3 | -2% | 25.8% | -2% | 14% | 17.2% | -6% | 1% | 0.85% |
| CCCCC(CC)C(O)C(=O)O (configuration not stated) | 2% | 30% | 46.8% | -1% | 27% | 45.7% | 4% | 4% | 40.4% | 6 | 32% | 26.6% | 1% | 26% | 33.9% | -2% | 31% | 54.4% |
| Cc1cc(Sc2ccccc2)c2c(C)ccc(C(C)C)cc1-2 | 0% | -7% | -13.8% | -8% | -12% | 61.4% | 1% | 6% | -0.65% | -16 | -9% | 78.2% (active) | -5% | -10% | 21.4% | -2% | -3% | 58% |
| Cc1ccc2[nH]c3c(c2c1)CCC/C3=N/N=C(N)N | 26% | 93% (active) | 63% | 14% | 100% (active) | 83% (active) | 24% | 99% (active) | 90.8% (active) | 22 | 99% (active) | 91% (active) | 21% | 99% (active) | 89.2% (active) | 29% | 97% (active) | 90.8% (active) |
| CN(C)c1ccc(C(c2ccc(N(C)C)cc2)c2cccc([N+](=O)[O-])c2)cc1 | -2% | -3% | -11.2% | -3% | -13% | 0.2% | -2% | -1% | -2.45% | -8 | -33% | 14.9% | 43% | 26% | 50.1% | -2% | -12% | 7.9% |
| C/C(=N\NC(=S)N1CCCCCC1)c1ccccn1 | 88% (active) | 99% (active) | 91.5% (active) | 86% (active) | 99% (active) | 92.6% (active) | 77% (active) | 99% (active) | 92.3% (active) | 67 | 98% (active) | 89.7% (active) | 87% (active) | 99% (active) | 92.1% (active) | 90% (active) | 98% (active) | 92% (active) |
| CN(C)C(=S)/N=c1\ss/c(=N\C(=S)N(C)C)n1-c1ccc(Cl)cc1 | 9% | 9% | 94.2% (active) | 14% | -7% | 92.1% (active) | 7% | 13% | 95.7% (active) | 5 | -10% | 72.3% (active) | 3% | -2% | 90% (active) | 8% | 29% | 96.2% (active) |
| Oc1ccc(COCCBr)c2cccnc12 | 8% | 98% (active) | 98.8% (active) | -2% | 99% (active) | 99.5% (active) | 4% | 99% (active) | 99.2% (active) | 8 | 98% (active) | 98.5% (active) | 1% | 98% (active) | 99.2% (active) | 30% | 99% (active) | 99.2% (active) |
| Cc1ccc(Nc2nc(C)c(C(=O)C/C(=N\NC(N)=S)C(=O)Nc3ccc(Cl)cc3C)s2)cc1 | -6% | 19% | 71.5% (active) | -12% | -3% | 17.2% | -3% | 11% | 82.3% (active) | -8 | 10% | 34.6% | -19% | 5% | 33% | 12% | -9% | 57.1% |
